A short description of assay [1]: Primary qHTS for inhibitors of nuclear receptor binding SET domain protein 2 (NSD2) in an isogenic RCH-ACV NSD2 p.E1099K mutant (9B) (AID 1645876).
A short description of assay [2]: Primary qHTS for inhibitors of nuclear receptor binding SET domain protein 2 (NSD2) in an RCH-ACV wild type WT cells (2C) (AID 1645877). In general terms: Quantitative high-throughput screening tests each substance at several concentrations.

Values joined by “and” are separate entries in the source; they are usually repeats but may differ in a detail not shown here. Identical values can stand only once. Records with an inconclusive call do not appear. Some compounds were tested as several samples or in several runs, with calls that do not always agree. Active and inactive are the calls of the source. The call rests on the fitted dose curve; in most records, active means well fitted curve in the direction sought with a large enough effect; inconclusive means small, poorly fitted or top-dose-only effect, or another doubt; inactive means no such curve, though single readings can be large; an effect the other way counts as inactive or inconclusive.
Further: nearly all actives have a fitted effect of over 70% in size.
On the % scale 0 is the no-effect control and ±100 the full control effect; potency means the concentration at half of the fitted maximal effect.

Turning to `CC1CCC2C(C)(C)CC(C)(CO)C2(O)C1C(=O)O` (stereo not drawn), the Potency result in assay [1] and in assay [2] was “inactive” in each case.
Take `O=C1NC(Cc2ccc(O)cc2)C(=O)N2CCCC12` (stereo not drawn): the Potency entry in assay [1] and in assay [2] was “inactive” in each case.
Regarding `C=C1CCC[C@]2(C)C[C@]3(O)OC(=O)C(C)=C3C[C@@H]12`, the Potency result in assay [1] and in assay [2] was “inactive” in each case.
Take `N[C@H]1C[C@H]1c1ccc(-c2cccc(O)c2)cc1`: the Potency entry in assay [1] and in assay [2] was “inactive” in each case.
`NC1CCC(N[C@@H]2C[C@H]2c2ccccc2)CC1` (stereo partly drawn): the Potency entry in assay [1] is “inactive”. Also, in assay [2], the Potency result is “inactive and 26.3 µM (active)”.
With `CC(C)C1(O[C@@H]2O[C@H](CO)[C@@H](O)[C@H](O)[C@H]2O)CC=C(CO)CC1` (stereo partly drawn), the Potency result in assay [1] and in assay [2] was “inactive” throughout.
For the compound `CC(C)[C@@H](C)/C=C/[C@@H](C)[C@H]1CC[C@H]2C3=CC=C4C[C@@H](O)CC[C@]4(C)[C@H]3CC[C@]12C`, the Potency result in assay [1] and in assay [2] was “inactive” each time.
Consider `O=C(O)C[C@H]1CCC(=O)[C@@H]1C/C=C\CCOC1OC(CO)C(O)C(O)C1O` (stereo partly drawn), for which the Potency entry in assay [1] and in assay [2] was “inactive” in each case.
On to `CC(CCC1(O)OC2CC3C4CCC5CC(O[C@@H]6O[C@H](CO)[C@@H](O)[C@H](O)[C@H]6O[C@@H]6OC[C@@H](O)[C@H](O)[C@H]6O)C(O)CC5(C)C4CCC3(C)C2C1C)CO[C@@H]1O[C@H](CO)[C@@H](O)[C@H](O)[C@H]1O` (stereo partly drawn), for which the outcome in assay [1] and in assay [2] was “inactive [at 9.23 µM]” each time.
For the compound `C=C(C)C1CC2(CO)C(=CC1=O)CCC(O)C2C` (stereo not drawn), the Potency result in assay [1] and in assay [2] was “inactive” each time.
`CC(/C=C/C1(O)C(C)(C)CC(O)CC1(C)O)OC1OC(CO)C(O)C(O)C1O` (stereo not drawn): the Potency result in assay [1] and in assay [2] was “inactive” in each case.
In the case of `CC(C#N)C(C)O[C@@H]1O[C@H](CO)[C@@H](O)[C@H](O)[C@H]1O` (stereo partly drawn), the Potency result in assay [1] and in assay [2] was “inactive” throughout.
`CC1=C(C)C(=O)OC(C(C)C2C(O)CC3C4C5OC5C5(O)CC(OC6OC(CO)C(O)C(O)C6O)CC(O)C5(C)C4CCC32C)C1` (stereo not drawn): the Potency entry in assay [1] and in assay [2] was “inactive” throughout.
In the case of `COc1cc(CC(COC2OC(CO)C(O)C(O)C2O)c2cc(/C=C/CO)cc(OC)c2O)ccc1O` (stereo not drawn), the Potency result in assay [1] and in assay [2] was “inactive” in each case.
As for `CC(/C=C/C1(O)C2(C)COC1(C)CC(=O)C2)O[C@@H]1O[C@H](CO)[C@@H](O)[C@H](O)[C@H]1O` (stereo partly drawn), the Potency entry in assay [1] and in assay [2] was “inactive” each time.
As for `C=C1CC[C@@H]2[C@](C)(CO[C@@H]3O[C@H](CO)[C@@H](O)[C@H](O)[C@H]3O)CCC[C@@]2(C)[C@@H]1CCC1=CCOC1=O`, the Potency entry in assay [1] and in assay [2] was “inactive” each time.
`CCCCCCc1cccc(NC(=O)[C@H](N)CCP(=O)(O)O)c1`: the outcome in assay [1] and in assay [2] was “inactive [at 9.23 µM]” in each case.
Consider `CC1(C)NC2N(C1=O)c1ccccc1C2(O)CC(C(=O)O)n1cnc2ccccc2c1=O` (stereo not drawn), for which the Potency result in assay [1] and in assay [2] was “inactive” in each case.
With `COC(=O)[C@H](OC(C)=O)[C@H]1C(C)(C)C(=O)[C@H]2CC3=C4CC(=O)O[C@@H](c5ccoc5)[C@]4(C)CCC3[C@@]1(C)C2=O` (stereo partly drawn), the Potency entry in assay [1] and in assay [2] was “inactive” throughout.
Take `C=C[C@@]1(C)CC(=O)C2[C@](C)(O1)[C@@H](OC(C)=O)[C@@H](O)[C@H]1C(C)(C)CCC[C@]21C` (stereo partly drawn): the activity change, negative = viability loss in assay [1] is 1.01% [at 9.23 µM] (inactive). Further, in assay [2], the outcome was “inactive [at 9.23 µM]”.
With `COc1ccccc1CC(C(=O)O)N(C)C(=O)c1ccccc1` (stereo not drawn), the Potency result in assay [1] and in assay [2] was “inactive” in each case.
`CC1(C)O[C@@H]2C[C@H]3[C@@H]4CCC5=CC(=O)C=C[C@]5(C)[C@H]4[C@@H](O)C[C@]3(C)[C@]2(C(=O)CO)O1`: the Potency result in assay [1] is “inactive”. Moreover, the Potency in assay [2] was 46.8 nM (active).
The matching figures for `C=C1CC23CCC4[C@@](C)(CCC[C@@]4(C)C(=O)O)C2CCC1C3` (stereo partly drawn): “inactive” and “inactive”.
The matching figures for `CC(C)(O)C1=CCC23COC(C2)C(O)(C(=O)O)CCC13` (stereo not drawn): “inactive” and “inactive”.
Regarding `C/C=C(\C)C(=O)O[C@@H](C)[C@H]1CC[C@]2(O)C3CCC4C[C@@H](OC5CC(OC)C(OC6CC(OC)C(OC7CC(OC)C(OC8OC(C)C(OC9OC(CO)C(O)C(O)C9O)C(OC)C8O)C(C)O7)C(C)O6)C(C)O5)CC[C@]4(C)C3[C@H](O)[C@@H](O)[C@]12C` (stereo partly drawn), the activity change, negative = viability loss in assay [1] is -6.35% [at 9.23 µM] (inactive). The activity change, negative = cell killing in assay [2] was -1.09% [at 9.23 µM] (inactive).
For the compound `O=C(O)C[C@H](O)C[C@H](O)/C=C/c1c(C2CC2)nc2ccccc2c1-c1ccc(F)cc1`, the Potency in assay [1] is 1.83 µM (active) and 1.18 µM (active); in assay [2], 1.83 µM (active) and 934 nM (active).
Take `OC[C@H]1O[C@@H](OC(CCCCc2ccc(O)cc2)CCc2ccc(O)cc2)[C@H](O[C@@H]2OC[C@](O)(CO)[C@H]2O)[C@@H](O)[C@@H]1O` (stereo partly drawn): the Potency entry in assay [1] and in assay [2] was “inactive” in each case.
As to `CC1=CC(=O)CC(C)(C)C1(O)CCC(C)O` (stereo not drawn), the Potency result in assay [1] and in assay [2] was “inactive” throughout.
On to `C[C@@H]1C/C=C/C=C\C=C\C=C\[C@H](O[C@@H]2O[C@H](C)[C@@H](O)[C@H](N)[C@@H]2O)C[C@@H]2O[C@](O)(C[C@@H](O)C[C@H]3O[C@@H]3/C=C/C(=O)O1)C[C@H](O)[C@H]2C(=O)O`, for which the Potency result in assay [1] and in assay [2] was “inactive” in each case.

Values taken from PubChem BioAssay (NCATS).
